Test results from PubChem BioAssay AID2315 (National Center for Advancing Translational Sciences (NCATS), 2010).
About 27,000 (9.3%) of roughly 290,000 compounds were called active. The list comes from a sample in which actives are over-represented; it also holds similar structures and randomly drawn compounds. Values without a mark were called inactive. No stated cut-off is given here; in the data, active means inhibition mostly above about 28% (no sharp cut-off); inactive means mostly below about 43%.

Assay: A qHTS for Small Molecule Inhibitors of Shiga Toxin; further: 0% is about no effect
Settings: Vero cells, Shiga toxin protein synthesis inhibition reporter; at 38.7 µM, stronger effect = higher value
`COc1cc(OC)c2c(c1C(CCN1CCCCC1)c1ccc(N(C)C)cc1)OC(=O)CC2c1ccc(N(C)C)cc1` (stereo unspecified) gave an inhibition of -7.65%.
In the case of `COc1cc(C(C(=O)NC2CCCC2)N(C(=O)c2ccco2)c2ccccc2C(C)=O)cc(OC)c1OC` (stereo unspecified), the inhibition is reported as -3.47%.
With `O=C(Nc1cccc(Cl)c1N1CCOCC1)c1ccc2c(c1)OCCO2` the inhibition was 121%.
Compound `COc1ccc2[nH]c3nc(SCC(=O)NC4CC4)nnc3c2c1` has an inhibition of -7.63%.
For `CCCCc1cc(=O)oc2c(C)c(OCC(=O)N3CCC(C(N)=O)CC3)ccc12`, the inhibition was 6.85%.
`N#Cc1nc(Cc2cccc3ccccc23)oc1NCc1ccc2c(c1)OCO2` gave an inhibition of 12.3%.
In the case of `O=C(CCCCCn1c(=S)[nH]c2cc3c(cc2c1=O)OCO3)N1CCN(c2ccc(F)cc2)CC1`, the inhibition is reported as -1.92%.
`CCS(=O)(=O)Nc1ccc(C2=NN(C(C)=O)C(c3cccs3)C2)cc1` (stereo unspecified) showed an inhibition of 12.4%.
With `CCN(CC)CCCNC(=O)COc1ccc2oc3c(c2c1)CCCC3` the inhibition was -7.61%.
In the case of `O=C(O)CC/C(=C\c1cc2c(cc1Br)OCO2)c1nc2ccccc2s1`, the inhibition is reported as -7.28%.
For `Cc1cccc(N2C(=O)C3C(c4ccccc4)OC4(C(=O)c5ccccc5C4=O)C3C2=O)c1` (stereo unspecified), the inhibition was -11.8%.
With `S=C(NCCc1ccccc1)N1CCCCC1` the inhibition was 66.4% (active).
For `Cc1c(C(=O)N2CC(C)OC(C)C2)sc2nc(-c3ccccc3)cn12` (stereo unspecified), the inhibition was 64.7% (active).
In the case of `Cc1ccccc1Nc1c([N+](=O)[O-])ccc2nonc12`, the inhibition is reported as -12%.
Work on `COc1ccc(C(=O)Nc2nc(-c3ccc(S(=O)(=O)N4CCOCC4)cc3)cs2)cc1` yielded an inhibition of -8.19%.
With `CN1CCN(/N=C/c2ccc(-c3ccc([N+](=O)[O-])cc3)o2)CC1` the inhibition was 46.8% (active).
`O=C(CCN1C(=O)C2C3CCC(C3)C2C1=O)Nc1ccc(Cl)cc1Cl` (stereo unspecified) showed an inhibition of 30.5%.
Compound `COCCNc1ncnc2c1nc1n2CCCC1` has an inhibition of -7.74%.
With `COc1ccccc1OCc1nnc(SCC(N)=O)n1-c1ccccc1` the inhibition was 7.34%.
For `CC(=O)N1CCOc2ccc(S(=O)(=O)N3CCC(C(=O)Nc4ccccc4F)CC3)cc21`, the inhibition was -3.81%.
Compound `O=C(O)c1ccccc1-c1ccccc1C(=O)Nc1cccc2ccccc12` has an inhibition of -18.7%.
Work on `Cc1cccc(NC(=O)c2nnn(-c3cccc(C(F)(F)F)c3)c2N)c1` yielded an inhibition of 31.4%.
For `O=C(c1cccnc1)N1CCN(S(=O)(=O)c2cccs2)CC1`, the inhibition was -10.5%.
`O=C(CN(C(=O)c1csnn1)c1ccc(Br)cc1)NC1CCCC1` showed an inhibition of -6.01%.
In the case of `Cc1ccccc1-n1c(C)cc(/C=C2\NC(=O)NC2=O)c1C`, the inhibition is reported as 55.3% (active).
Compound `Cn1nnc(NC(=O)CSc2ncn[nH]2)n1` has an inhibition of -18.1%.
`O=S1(=O)CCO[C@H]2Cc3ccccc3[C@H]2N1Cc1ccccc1` gave an inhibition of -2.08%.
With `O=C(/C=C/c1ccccc1[N+](=O)[O-])OC1CCCCC1=O` (stereo unspecified) the inhibition was -5.74%.
With `COc1ccc(N(C)C(=O)C2CCN(S(=O)(=O)c3cccc4nsnc34)CC2)cc1` the inhibition was 8.11%.
`COc1ccc(Cl)cc1NC(=O)CN(C)C(=O)CCCc1c[nH]c2ccccc12` showed an inhibition of -2.46%.
In the case of `CC(=O)Nc1ccc(C(=O)/C=C/c2ccc[nH]2)cc1`, the inhibition is reported as 77.1% (active).
Work on `O=C(CSc1nnc(-c2cccnc2)n1CCc1ccccc1)NCc1ccccc1` yielded an inhibition of 9.64%.
For `O=C(Nc1nnc(-c2ccccc2F)s1)c1ccccc1F`, the inhibition was 58% (active).
`Cc1nc(C)c(-c2nnc(-c3cccc(S(=O)(=O)N(C)C)c3)o2)cc1C(=O)NN` showed an inhibition of 3.74%.
`COC(=O)c1ccc(N2CCOCC2)c(NC(=O)c2ccc3c(c2)OCCO3)c1` showed an inhibition of 17.9%.
In the case of `COc1cccc(NC(=S)NCc2ccccn2)c1`, the inhibition is reported as 60.7% (active).
In the case of `CC(=O)n1c(C=Nc2ccccc2)c(O)c2ccccc21`, the inhibition is reported as 49.2% (active).
For `CCN(CC(=O)N1CCCC1)S(=O)(=O)c1ccc(F)cc1`, the inhibition was -4.28%.
`Nc1nonc1-n1nnc(C(=O)N/N=C/c2c[nH]c3ccccc23)c1-c1ccccc1` showed an inhibition of -17%.
In the case of `CC(=O)N(C)c1ccc(NC(=O)Nc2cccc3ccccc23)cc1`, the inhibition is reported as 77.5% (active).
Compound `COc1ccc(NC(=O)c2cccc(NC(=O)c3ccco3)c2)c(OC)c1` has an inhibition of 7.82%.
`COc1ccc(N2CCN(C(=O)c3ccc4c(Cl)c5c(nc4c3)CCCC5)CC2)cc1` gave an inhibition of -17.4%.
For `COc1cccc(NC(=O)N2CCC(NC(=O)C(Cc3cccc(C)c3)NC(C)=O)CC2)c1` (stereo unspecified), the inhibition was 1.56%.
In the case of `COc1ccc(/C=C2\SC(=S)N(CCC(=O)Nc3ccccn3)C2=O)cc1OC`, the inhibition is reported as -13.3%.
With `S=C(Nc1ccc(Br)cc1Cl)N1CCC2(CC1)OCCO2` the inhibition was 76.2% (active).
Compound `CCSc1ccccc1C(=O)Nc1ccc2c(c1)OCO2` has an inhibition of 45.1%.
Compound `NC(=O)c1ccccc1N=Cc1ccc2ccccc2c1` has an inhibition of 69.3%.
With `COc1ccc(CN2C3CCCC2CC(NC(=O)c2cccc(F)c2)C3)cc1` (stereo unspecified) the inhibition was 14.6%.
`Cc1cc(N2CCCC2)n2nc(C)c(-c3ccccc3)c2n1` gave an inhibition of 24.9%.
With `Cn1c(=O)c2sccc2n(Cc2ccc(Br)cc2)c1=O` the inhibition was 22.9%.
`COc1ccccc1/C=N\Nc1cc(C)nc(-n2nc(C)cc2C)n1` showed an inhibition of -8.59%.
With `CSc1ccccc1-c1nnc(-c2ccc(Cl)cc2)o1` the inhibition was 0% (active).
For `O=C(NC1CC1)c1ccc(-c2ccccc2)cc1`, the inhibition was 97.2% (active).
In the case of `O=C1N=C(N2CCCC2)S/C1=C\c1cccc(Br)c1`, the inhibition is reported as 34.8%.
With `Cc1cc(CNC(=O)C2CCC(=O)N(CCc3ccc(Cl)cc3)C2)no1` (stereo unspecified) the inhibition was -7.54%.
In the case of `Oc1ccc2nc(Cc3ccccc3)[nH]c2c1`, the inhibition is reported as 54.8%.
`O=C(CCN1CCCO1)N1CCCC(N2CCN(c3cccc(C(F)(F)F)c3)CC2)C1` (stereo unspecified) gave an inhibition of 3.43%.
For `CC(=O)c1ccc(NC(=O)CCc2nnc3ccc(NCc4ccco4)nn23)cc1`, the inhibition was 49.7% (active).
In the case of `O=C(CC(n1cncn1)C(Cl)(Cl)Cl)c1ccc([N+](=O)[O-])cc1` (stereo unspecified), the inhibition is reported as -7.92%.
`CCN(CC)c1ccc(NC(=O)CCc2nnc3ccc(N4CCCCC4)nn23)c(C)c1` showed an inhibition of -1.98%.
Work on `COc1ccccc1NC(=O)CCC(=O)OC(C)C(=O)c1ccccc1` (stereo unspecified) yielded an inhibition of -0.996%.
In the case of `O=C(Nc1ccc(Br)cc1)c1cc(S(=O)(=O)Nc2ccccn2)ccc1Cl`, the inhibition is reported as -18.3%.
For `COc1ccc(N(C(=O)CNC(=O)c2ccco2)C(C(=O)NCC2CCCO2)c2ccccc2)cc1Cl` (stereo unspecified), the inhibition was 15.8%.
With `COc1ccc2[nH]c(C(=O)Nc3ccccc3Cl)cc2c1` the inhibition was 46.8% (active).
With `COc1cc(NC(=O)C2CCN(c3cnccn3)CC2)cc(OC)c1` the inhibition was -1.63%.
With `COc1ccc(S(=O)(=O)N2CCC(C(=O)N3CCCC3)CC2)cc1C` the inhibition was -7.97%.
In the case of `Cn1cccc1/C=N/NC(=O)c1ccc(OC(F)(F)C(F)F)cc1`, the inhibition is reported as 33.1% (active).
`Cc1cccn2c(=O)c3cc(C(=O)NCCN4CCOCC4)c(=N)n(Cc4cccnc4)c3nc12` gave an inhibition of -22.4%.
For `CCCCNC(=O)C1(O)c2ccccc2NC(=O)N1c1ccc(Cl)cc1` (stereo unspecified), the inhibition was 20.3%.
Work on `CC(=O)Nc1cccc(C(=O)OCN2C(=O)c3ccccc3C2=O)c1` yielded an inhibition of -7.54%.
With `Cc1cc(C)nc(NC(=O)C(C)N2C(=O)c3ccccc3C2=O)n1` (stereo unspecified) the inhibition was -5.77%.
`COc1ccc2c(C(=O)c3ccc(C)cc3)n(CCC(N)=O)[n+]([O-])c2c1` showed an inhibition of 7.71%.
For `O=C(Cc1ccccc1)N/N=C/c1ccc(Cl)cc1Cl`, the inhibition was 6.24%.
Work on `CCOC(=O)c1ccc(NC(=S)Nc2cc(C)cc(C)n2)cc1` yielded an inhibition of -12.4%.
For `COc1ccc(OCc2cccc(C(=O)N3CCCC3)c2)cc1`, the inhibition was 147% (active).
Work on `CC(=O)c1ccc(S(=O)(=O)N(C)CCCC(=O)N(C)Cc2ccccc2F)cc1` yielded an inhibition of -5.36%.
For `COc1ccc(-c2n[nH]c3c2CN(C(=O)c2ccc(F)cc2)CC3)cc1`, the inhibition was -7.56%.
`Cc1cccc(-n2c(C)cc(/C=N/NC(N)=S)c2C)c1` gave an inhibition of -4.48%.
Compound `O=C(O)CN1c2cccc3cccc(c23)S1(=O)=O` has an inhibition of -1.09%.
`CCc1ccccc1NC(=O)c1ccc2snnc2c1` gave an inhibition of -5.07%.
Compound `COc1ccc(NC(=O)C2=CC(c3ccc(OC)c(OC)c3)=NS(=O)(=O)N2C)cc1` has an inhibition of 7.8%.
In the case of `COC(=O)c1ccc(-n2cnc3ccccc32)nc1`, the inhibition is reported as 159% (active).
For `Cc1cc(C)nc(SCc2cn3c(C)cc(C)nc3n2)n1`, the inhibition was 2.5%.
In the case of `CCOc1cc2[nH]c(=S)n(Cc3ccc(C(=O)N4CCN(C)CC4)cc3)c(=O)c2cc1OCC`, the inhibition is reported as 6.6%.
For `Cc1[nH]n(C(N)=S)c(=O)c1N=Nc1ccc(Cl)cc1Cl`, the inhibition was 44.3% (active).
With `C[C@H](NC(=O)c1nc[nH]c1C(=O)NCC(=O)OC(C)(C)C)c1ccccc1` the inhibition was -2.69%.
Compound `Cn1nccc1C(=O)NC1CCCc2c1cnn2-c1ccccc1F` (stereo unspecified) has an inhibition of -4.18%.
In the case of `Cc1cccc(NC(=O)C2CCN(C(=O)NC3CCCCC3)CC2)c1`, the inhibition is reported as -14.2%.
`Cc1ccc(OCc2n[nH]c(=S)n2-c2ccc(C)cc2)cc1` gave an inhibition of -9.95%.
Compound `CCCc1cc(C(=O)Nc2ccc(C(=O)OC)cc2)cs1` has an inhibition of 28.2%.
`Cc1cccc(NC(=O)c2sc3nc(N4CCOCC4)c4c(c3c2N)CCCC4)c1` gave an inhibition of 30.8%.
Work on `CCCCn1c(=O)c(C(C)=O)c(O)c2ccccc21` yielded an inhibition of -12.1%.
`CN1/C(=c2/s/c(=C3/C(=O)N(c4ccccc4)NC3=Nc3ccccc3)n(C)c2=O)C(C)(C)c2ccccc21` gave an inhibition of -12.9%.
Compound `C/C(=N\Nc1nncc2ccccc12)c1ccc(Cl)c([N+](=O)[O-])c1` has an inhibition of 59.8%.
With `O=C(CSc1nc2ccccc2[nH]1)Nc1nc(-c2ccccc2)c(-c2ccccc2)o1` the inhibition was -6.45%.
`COC(=O)c1c(NC(C)=O)sc(C(=O)Nc2ccccc2OC)c1C` gave an inhibition of -23.1%.
